This is part of a sample that, as a whole, favours compounds with a hit. Of some 83,000 tested, about 20% had one in any assay.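 Each cell line was grown in a 96-well plate and treated with one concentration of compound for 48 hours. Values below 10 were considered active.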 Calls of active or inactive are those of the source.
Legend:
Assay in all cases: NCI-60 one-dose screen, 48 h (100 = growth as untreated, 0 = no growth, -100 = all killed)
Conditions in all cases: 10 µM unless noted
NCI-H23 lung = tested on: NCI-H23 lung
NCI-H226 lung = tested on: NCI-H226 lung
NCI-H322M lung = tested on: NCI-H322M lung
HOP-62 NSCLC = tested on: HOP-62 NSCLC
NCI-H460 lung = tested on: NCI-H460 lung
HOP-92 NSCLC = tested on: HOP-92 NSCLC
NCI-H522 lung = tested on: NCI-H522 lung
A549/ATCC NSCLC = tested on: A549/ATCC NSCLC
786-0 renal = tested on: 786-0 renal
COLO 205 colon = tested on: COLO 205 colon

Measured: growth

C[C@@H]1COC(Nc2ccc3ncnc(Nc4ccc(OCc5nccs5)c(Cl)c4)c3c2)=N1
inactive: NCI-H23 lung 46.8% | NCI-H226 lung 17.1% | NCI-H322M lung 20.1% | HOP-62 NSCLC 17.5% | NCI-H460 lung 57.9% | HOP-92 NSCLC 10.3% | A549/ATCC NSCLC 40.3% | 786-0 renal 50%
active: NCI-H522 lung 2.8% | COLO 205 colon -9.99%

Cc1[nH]c(/C=C2\C(=O)Nc3ccc(F)cc32)c(C)c1C(=O)NC[C@H](O)CN1CCOCC1
active: COLO 205 colon -8.22%
inactive: NCI-H23 lung 27.1% | NCI-H226 lung 47.8% | NCI-H322M lung 26.2% | HOP-62 NSCLC 25.7% | NCI-H460 lung 19% | HOP-92 NSCLC 14.5% | NCI-H522 lung 45.4% | A549/ATCC NSCLC 27.4% | 786-0 renal 35.6%

COc1cc2nc(Nc3cccc(Cl)c3)nc(N)c2cc1OC
active: COLO 205 colon -60.1%
inactive: NCI-H23 lung 88.2% | NCI-H226 lung 90.3% | NCI-H322M lung 89.7% | HOP-62 NSCLC 106% | NCI-H460 lung 66.9% | HOP-92 NSCLC 40.6% | NCI-H522 lung 101% | A549/ATCC NSCLC 73.4% | 786-0 renal 62%

CN1[C@@H]2CC[C@H]1/C(=C\c1ccccc1)C1=C2[C@@H](c2ccccc2)C(C#N)=C(N)O1
inactive: NCI-H23 lung 78.6% | NCI-H226 lung 67.2% | NCI-H322M lung 94.8% | HOP-62 NSCLC 90.6% | NCI-H460 lung 92.7% | HOP-92 NSCLC 78.7% | NCI-H522 lung 74% | A549/ATCC NSCLC 48.3% | 786-0 renal 73.4% | COLO 205 colon 80.4%

CC(C)c1cc(CNc2nc(Nc3cc(C4CC4)[nH]n3)cc(N3CCN(C)CC3)n2)on1
inactive: 786-0 renal 10.3%
active: NCI-H23 lung -25% | NCI-H226 lung -3.34% | NCI-H322M lung -20.1% | HOP-62 NSCLC -23.5% | NCI-H460 lung -47.6% | HOP-92 NSCLC -10.9% | NCI-H522 lung -34.7% | A549/ATCC NSCLC 3.1% | COLO 205 colon -69.6%

Cc1oc2c(C(=O)N/N=C\c3ccc(O)cc3O)c[nH]c2c1C
inactive: NCI-H23 lung 40.7% | NCI-H226 lung 28.8% | NCI-H322M lung 26.3% | HOP-62 NSCLC 20.9% | HOP-92 NSCLC 13.4% | NCI-H522 lung 16.1% | A549/ATCC NSCLC 12.7%
active: NCI-H460 lung 4.29% | 786-0 renal 5.43% | COLO 205 colon 8.96%

Cc1ccccc1Nc1nc2nonc2nc1Nc1cccc(C)c1C
active: NCI-H522 lung 3.35%
inactive: NCI-H23 lung 17.9% | NCI-H226 lung 48.6% | NCI-H322M lung 80.7% | HOP-62 NSCLC 72.1% | NCI-H460 lung 41.1% | HOP-92 NSCLC 22.5% | A549/ATCC NSCLC 27.4% | 786-0 renal 65.9% | COLO 205 colon 59.2%

Cc1ccc(F)c(NC(=O)Nc2ccc(-c3cccc4[nH]nc(N)c34)cc2)c1
active: NCI-H23 lung 9.14% | HOP-62 NSCLC -7.49% | NCI-H522 lung -23.3% | A549/ATCC NSCLC -50.5% | COLO 205 colon -48.7%
inactive: NCI-H226 lung 57.6% | NCI-H322M lung 21.5% | NCI-H460 lung 10.2% | HOP-92 NSCLC 63.8% | 786-0 renal 36.4%

COc1ccc2nc3cc(Cl)ccc3c(Nc3ccc(N(C)C)cc3)c2c1
inactive: NCI-H23 lung 91.9% | NCI-H226 lung 83.5% | NCI-H322M lung 109% | HOP-62 NSCLC 89.9% | NCI-H460 lung 70.6% | HOP-92 NSCLC 76.3% | NCI-H522 lung 86.6% | A549/ATCC NSCLC 69.3% | 786-0 renal 96.9% | COLO 205 colon 84.6%

CC(C)C1CCC(C)C(C2(C#N)C(N)=NC(N)=C2C#N)C1=O (stereo not given)
inactive: NCI-H23 lung 92.3% | NCI-H226 lung 100% | NCI-H322M lung 98.8% | HOP-62 NSCLC 104% | NCI-H460 lung 105% | HOP-92 NSCLC 88.9% | NCI-H522 lung 89.4% | A549/ATCC NSCLC 105% | 786-0 renal 106% | COLO 205 colon 100%

CC(C)(C)c1nc(-c2cccc(NS(=O)(=O)c3c(F)cccc3F)c2F)c(-c2ccnc(N)n2)s1
active: COLO 205 colon -5.08%
inactive: NCI-H23 lung 63.6% | NCI-H226 lung 84.5% | NCI-H322M lung 90.3% | HOP-62 NSCLC 77.1% | NCI-H460 lung 74.4% | HOP-92 NSCLC 92.9% | NCI-H522 lung 57.5% | A549/ATCC NSCLC 53.6% | 786-0 renal 91.9%

CC1(O)CCC2CC3OC3(C)CCC3OC3(C)C(O)CC1C2(C)C (stereo not given)
active: HOP-92 NSCLC -15.9%
inactive: NCI-H23 lung 96% | NCI-H226 lung 115% | NCI-H322M lung 115% | HOP-62 NSCLC 116% | NCI-H460 lung 120% | NCI-H522 lung 97.6% | A549/ATCC NSCLC 92.8% | 786-0 renal 104% | COLO 205 colon 109%

O=C1NC(=O)[C@@H](c2cn3c4c(cccc24)CCC3)[C@@H]1c1c[nH]c2ccccc12
inactive: NCI-H23 lung 32.5% | NCI-H226 lung 57% | NCI-H322M lung 41.9% | HOP-92 NSCLC 31% | 786-0 renal 21.5%
active: HOP-62 NSCLC 5.24% | NCI-H460 lung 5.41% | NCI-H522 lung -0.0655% | A549/ATCC NSCLC 6.25% | COLO 205 colon -57.3%

CNC(=O)c1cnc(C)nc1-c1cc(C(C)(C)C)c(O)c(C(C)(C)C)c1
inactive: NCI-H23 lung 103% | NCI-H226 lung 98.2% | NCI-H322M lung 104% | HOP-62 NSCLC 99.9% | NCI-H460 lung 108% | HOP-92 NSCLC 74% | NCI-H522 lung 83.2% | A549/ATCC NSCLC 95.9% | 786-0 renal 88.9% | COLO 205 colon 105%

O=C(Nc1ccc(N=Nc2ccccc2)cc1)c1cccc2ccccc12
inactive: NCI-H23 lung 81.2% | NCI-H226 lung 78.2% | NCI-H322M lung 77.9% | HOP-62 NSCLC 60.5% | NCI-H460 lung 61.1% | HOP-92 NSCLC 82.5% | NCI-H522 lung 34.9% | A549/ATCC NSCLC 46.1% | 786-0 renal 79.4% | COLO 205 colon 77.1%

O=C1CSC(c2c(F)cccc2Cl)N1NC(=O)C(O)(c1ccccc1)c1ccccc1 (stereo not given)
inactive: NCI-H23 lung 98.7% | NCI-H226 lung 95.3% | NCI-H322M lung 102% | HOP-62 NSCLC 86.8% | NCI-H460 lung 113% | HOP-92 NSCLC 86.3% | NCI-H522 lung 88.4% | A549/ATCC NSCLC 96.2% | 786-0 renal 97% | COLO 205 colon 104%

CCc1ccc(/C=C/c2ccc(O)c3ncccc23)[n+](C)c1
inactive: NCI-H23 lung 21% | NCI-H226 lung 24.2% | NCI-H322M lung 48.7% | HOP-62 NSCLC 24.5% | NCI-H460 lung 17.2% | HOP-92 NSCLC 83.6% | A549/ATCC NSCLC 18.3% | 786-0 renal 89.4% | COLO 205 colon 70.9%
active: NCI-H522 lung 1.23%

Cc1cc(C(=O)Nc2cc(Oc3ccc4nc(NC(=O)C5CC5)cn4n3)ccc2C)n(C)n1
inactive: NCI-H23 lung 24.7% | NCI-H226 lung 43.3% | NCI-H322M lung 15.8% | HOP-62 NSCLC 14.4% | NCI-H460 lung 18.9% | NCI-H522 lung 14.1% | A549/ATCC NSCLC 11% | 786-0 renal 51.9%
active: HOP-92 NSCLC -25.6% | COLO 205 colon -27.2%

Source: PubChem BioAssay (NCI)
